Experimental data from PubChem BioAssay (Tox21).
Where “and” joins values, the source holds several entries; their conditions need not be identical. Identical values can stand only once. Results filed as inconclusive are left out. Calls of active or inactive are those of the source. Unless noted, calls follow the shape of the dose curve; as a rule, active = well fitted curve in the direction sought with a large enough effect in the repeat runs; inconclusive = weak or mixed curves; inactive = no such curve, though single readings can be large; an effect the other way counts as inactive or inconclusive.

Columns and labels:
[1] = qHTS assay to identify small molecule agonists of the estrogen receptor alpha (ER-alpha) signaling pathway in the presence of an antagonist - cell viability counter screen (AID 1259386);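 also: potency is read from the fitted curve at half-maximal effect; cells exposed to compounds for 22 h at 37 °C before the viability read; nearly all actives have a fitted effect of over 30% in size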
In short: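 VM7Luc4E2 cells (endogenous full-length ER-alpha, 4×ERE-luciferase) were held 5 days in phenol red-free medium with 10% charcoal-stripped FBS, plated, then given 10.0nM ICI-182,780 and compounds at 15 concentrations for 22hr at 37C; viability read by CellTiter-Fluor fluorescence.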

[2] = qHTS assay to identify small molecule agonists of the TGF-beta/Smad signaling pathway - cell viability counter screen (AID 1346829); also: nearly all actives have a fitted effect of over 45% in size; also: potency is read from the fitted curve at half-maximal effect
In short: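 Here the cytotoxicity of library compounds is measured in SBE-bla HEK 293T cells treated for 5 hr, using CellTiter-Glo added to wells already read for the beta-lactamase reporter.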

[3] = molecular target: Thyrotropin-releasing hormone receptor (Homo sapiens) (UniProt P34981); assay: qHTS assay to identify small molecule antagonists of the thyrotropin-releasing hormone receptor (TRHR) signaling pathway (AID 1346877; active = well fitted inhibition curve with a large enough effect in the repeat runs, not every such curve was filed as active; also: potency is read from the fitted curve at half-maximal effect)
In short: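 TRHR-expressing HEK293 cells were seeded, cultured 18 h at 37 °C, then loaded with calcium dye for 2 h. Compounds were pre-incubated 5 min at room temperature before 1 nM TRH (final) was added, and kinetic fluorescence was recorded for 3 min.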

[4] = molecular target: Thyrotropin-releasing hormone receptor (Homo sapiens) (UniProt P34981); assay: qHTS assay to identify small molecule agonists of the thyrotropin-releasing hormone receptor (TRHR) signaling pathway (AID 1346891; calls by dose curve; also: potency is read from the fitted curve at half-maximal effect; as to activation: series mostly up to about 58 µM; % is scaled to controls: 0 for no effect and ±100 for the full control effect)
In short: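 Kinetic fluorescence (3 min, 1 s intervals) reported intracellular calcium after compound transfer onto TRHR-Hek293 cells pre-loaded with dye for 2 h at 37 °C.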

[5] = Human pregnane X receptor (PXR) small molecule agonists, qHTS cell viability counter screen (AID 1346977); also: nearly all actives have a fitted effect of over 50% in size; also: potency is read from the fitted curve at half-maximal effect
In short: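 HepG2 cells stably carrying the PXR-Luc reporter are cultured with 5% charcoal-stripped FBS and treated with compounds for 24hr. CellTiter-Fluor is added at 23hr and fluorescence is read after 1hr.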

[6] = Caspase-3/7 induction in HepG2 cells by small molecules, qHTS assay (AID 1346978); also: nearly all actives have a fitted effect of over 15% in size; also: potency is read from the fitted curve at half-maximal effect
In short: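 Caspase-3/7 induction was measured by Caspase-Glo 3/7 luminescence (30 min, room temperature) after a 17 hr compound exposure of wild-type HepG2 cells seeded at 2,000 per well and pre-incubated 5 hr.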

[7] = Caspase-3/7 induction in CHO-K1 cells by small molecules, qHTS cell viability counter screen (AID 1346979); also: nearly all actives have a fitted effect of over 35% in size; also: potency is read from the fitted curve at half-maximal effect
In short: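 Seeding: 1,500 CHO-K1 cells/well. Rest: 5hr, 37C. Treatment: compounds in DMSO, 16hr. Read: CellTiter-Fluor, 1hr, fluorescence.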

[8] = Caspase-3/7 induction in CHO-K1 cells by small molecules, qHTS assay (AID 1346980); also: % is scaled to controls: 0 for no effect and ±100 for the full control effect; nearly all actives have a fitted effect of over 15% in size
In short: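 Luminescent Caspase-Glo 3/7 read (30min, room temperature) quantified apoptosis induction. Cells were wild-type CHO-K1, treated with compound for 17hr at 37 C and 5% CO2.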

[9] = molecular target: Nuclear receptor subfamily 1 group I member 2 (Homo sapiens) (UniProt O75469); assay: Human pregnane X receptor (PXR) small molecule agonists, qHTS assay (AID 1346982); also: nearly all actives have a fitted effect of over 35% in size; also: potency is read from the fitted curve at half-maximal effect; as to activation: % is scaled to controls: 0 for no effect and ±100 for the full control effect
In short: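 PXR-Luc HepG2 cells (CYP3A4 promoter-driven luciferase) were seeded in medium with 5% charcoal-stripped FBS, left 5 hr at 37 C, then exposed to compounds in DMSO for 24 hr. Luminescence was read after ONE-Glo addition.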

[10] = molecular target: Acetylcholinesterase (Homo sapiens) (UniProt P22303); assay: Acetylcholinesterase (AChE) small molecule antagonists: colormetric cell-based qHTS assay (AID 1347395; calls by dose curve; also: nearly all actives have a fitted effect of over 30% in size; also: potency is read from the fitted curve at half-maximal effect)
In short: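 Quantitative HTS in attached SH-SY5Y cells: 30 min compound exposure, then 90 min with acetylthiocholine and DTNB at 37 C; colour from thiocholine reports AChE activity.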

[11] = qHTS assay to identify small molecule antagonists of the progesterone receptor (PR) signaling pathway - cell viability counter screen (AID 1346798); also: nearly all actives have a fitted effect of over 50% in size; also: potency is read from the fitted curve at half-maximal effect
In short: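 Viability was determined by ATP-based luminescence (CellTiter-Glo) in PR-UAS-bla HEK293T cells cultured in 2% charcoal-stripped serum and incubated 16 hr with compounds under R5020 stimulation.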

[12] = qHTS assay to identify small molecule agonists of the progesterone receptor (PR) signaling pathway - cell viability counter screen (AID 1346799; calls by dose curve; also: nearly all actives have a fitted effect of over 45% in size; also: potency is read from the fitted curve at half-maximal effect)
In short: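 Viability was scored by ATP luminescence (CellTiter-Glo, 30 min, room temperature) in the same wells used for the reporter readout, after 16 hr compound exposure of PR-UAS-bla HEK293T cells.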

[13] = qHTS assay to identify small molecule antagonists of the TGF-beta/Smad signaling pathway - cell viability counter screen (AID 1346824); also: nearly all actives have a fitted effect of over 50% in size; also: potency is read from the fitted curve at half-maximal effect
In short: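 Cytotoxicity counter-screen run in the same wells as the beta-lactamase Smad reporter read: CellTiter-Glo luminescence after 30 min at room temperature. HEK 293T SBE-bla cells had 5 hr compound exposure at 37 C with TGF-beta1 (0.25 ng/mL stock).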

[14] = molecular target: Progesterone receptor (Homo sapiens) (UniProt P06401); assay: qHTS assay to identify small molecule agonists of the progesterone receptor (PR) signaling pathway (AID 1346784; calls by dose curve; also: nearly all actives have a fitted effect of over 30% in size; also: potency is read from the fitted curve at half-maximal effect; as to activation: % is scaled to controls: 0 for no effect and ±100 for the full control effect)
In short: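 The screen uses PR-UAS-bla HEK 293T cells in charcoal-stripped serum (2%). Compounds are applied for 16 hr at 37C after a 6 hr pre-incubation, and reporter activity is detected with a FRET beta-lactamase substrate after 2 hr at room temperature.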

[15] = molecular target: Progesterone receptor (Homo sapiens) (UniProt P06401); assay: qHTS assay to identify small molecule antagonists of the progesterone receptor (PR) signaling pathway (AID 1346795; active = well fitted inhibition curve with a large enough effect in the signal ratio in the repeat runs, not every such curve was filed as active; the % refers to the signal ratio; also: potency is read from the fitted curve at half-maximal effect)
In short: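 After 6 hr plating at 37C in 2% stripped-serum medium, PR-UAS-bla HEK293T cells got compounds, then 1 nM R5020. Sixteen hours later, LiveBLAzer substrate was applied for 2 hr at room temperature and fluorescence was recorded.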

[16] = qHTS assay to identify small molecule agonists of the TGF-beta/Smad signaling pathway (AID 1346859; active = well fitted activation curve with a large enough effect in the signal ratio in the repeat runs, not every such curve was filed as active; the % refers to the signal ratio; also: series mostly up to about 77 µM; % is scaled to controls: 0 for no effect and ±100 for the full control effect)
In short: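 Dual-wavelength fluorescence (460/530 nm emission) quantified beta-lactamase expression under the Smad binding element in HEK 293T cells following 5 hr compound treatment at 37 C.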

[17] = Caspase-3/7 induction in HepG2 cells by small molecules, qHTS cell viability counter screen (AID 1346981); also: nearly all actives have a fitted effect of over 30% in size; also: potency is read from the fitted curve at half-maximal effect
In short: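 Wild-type HepG2 cells (2,000/well) were allowed to settle for 5 hr at 37 C, 5% CO2, then dosed with compounds in DMSO by pin transfer. After 16 hr at 37 C, CellTiter-Fluor was added and fluorescence read 1 hr later.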

[18] = molecular target: Nuclear receptor subfamily 1 group I member 2 (Rattus norvegicus) (UniProt Q9R1A7); assay: Rat pregnane X receptor (rPXR) activation by small molecules, qHTS assay (AID 1346983); details: rPXR luciferase reporter cells, One-Glo luminescence, 24 h; max activation: active compounds read high; also: % is scaled to controls: 0 for no effect and ±100 for the full control effect; nearly all actives have a fitted effect of over 20% in size
In short: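 Luminescent readout (One-Glo luciferase, 30 min room temperature) followed 24 hr compound treatment at 37 C of rPXR cells plated 2,000 per well and preincubated 5hr; qHTS format with compounds delivered in DMSO.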

[19] = molecular target: Nuclear receptor subfamily 1 group I member 2 (Homo sapiens) (UniProt O75469); assay: CYP3A4 induction through human pregnane X receptor (PXR) by small molecules, qHTS assay (AID 1346984); also: % is scaled to controls: 0 for no effect and ±100 for the full control effect; nearly all actives have a fitted effect of over 40% in size
In short: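 DPX-2 cells (HepG2 co-transfected with PXR and CYP3A4 promoter-luciferase) treated with compounds 24 h at 37C; luciferin-IPA CYP3A4 substrate 3uM final added for 3 h, then One-Glo; luminescence read. qHTS format.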

[20] = molecular target: Nuclear receptor subfamily 1 group I member 2 (Homo sapiens) (UniProt O75469); assay: Human pregnane X receptor (PXR) activation by small molecules, qHTS assay (AID 1346985); also: % is scaled to controls: 0 for no effect and ±100 for the full control effect; nearly all actives have a fitted effect of over 40% in size
In short: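 DPX-2 cells (HepG2 co-transfected with a PXR response element and a CYP3A4-promoter luciferase construct) were seeded at 2,000 per well, rested 5 hr at 37C, then exposed to DMSO-dissolved compounds for 24 hr. Activation was read as luciferase luminescence.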

Chain of Thyrotropin-releasing hormone receptor (Homo sapiens) (P34981 whole entry, looked up): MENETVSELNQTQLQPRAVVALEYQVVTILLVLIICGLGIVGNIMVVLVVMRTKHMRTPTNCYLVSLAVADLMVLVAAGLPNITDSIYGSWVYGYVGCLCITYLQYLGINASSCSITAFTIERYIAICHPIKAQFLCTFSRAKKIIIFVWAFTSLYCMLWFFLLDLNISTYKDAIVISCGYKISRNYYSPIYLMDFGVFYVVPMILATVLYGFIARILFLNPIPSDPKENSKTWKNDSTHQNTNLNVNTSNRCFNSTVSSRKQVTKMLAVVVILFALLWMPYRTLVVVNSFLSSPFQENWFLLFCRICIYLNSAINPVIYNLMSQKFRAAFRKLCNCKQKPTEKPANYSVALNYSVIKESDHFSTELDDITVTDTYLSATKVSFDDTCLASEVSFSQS
Chain of Nuclear receptor subfamily 1 group I member 2 (Homo sapiens) (O75469 whole entry, looked up): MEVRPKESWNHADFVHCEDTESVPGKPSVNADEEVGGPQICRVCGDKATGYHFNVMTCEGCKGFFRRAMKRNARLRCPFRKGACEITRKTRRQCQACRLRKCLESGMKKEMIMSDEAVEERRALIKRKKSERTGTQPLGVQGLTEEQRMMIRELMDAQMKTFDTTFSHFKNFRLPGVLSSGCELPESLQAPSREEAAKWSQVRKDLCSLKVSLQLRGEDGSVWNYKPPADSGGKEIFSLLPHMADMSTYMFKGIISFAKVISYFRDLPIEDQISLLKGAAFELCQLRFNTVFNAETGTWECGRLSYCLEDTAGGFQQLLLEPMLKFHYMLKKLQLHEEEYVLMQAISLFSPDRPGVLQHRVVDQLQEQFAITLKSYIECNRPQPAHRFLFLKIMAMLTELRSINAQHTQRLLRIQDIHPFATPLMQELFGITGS
Chain of Acetylcholinesterase (Homo sapiens) (P22303 whole entry, looked up): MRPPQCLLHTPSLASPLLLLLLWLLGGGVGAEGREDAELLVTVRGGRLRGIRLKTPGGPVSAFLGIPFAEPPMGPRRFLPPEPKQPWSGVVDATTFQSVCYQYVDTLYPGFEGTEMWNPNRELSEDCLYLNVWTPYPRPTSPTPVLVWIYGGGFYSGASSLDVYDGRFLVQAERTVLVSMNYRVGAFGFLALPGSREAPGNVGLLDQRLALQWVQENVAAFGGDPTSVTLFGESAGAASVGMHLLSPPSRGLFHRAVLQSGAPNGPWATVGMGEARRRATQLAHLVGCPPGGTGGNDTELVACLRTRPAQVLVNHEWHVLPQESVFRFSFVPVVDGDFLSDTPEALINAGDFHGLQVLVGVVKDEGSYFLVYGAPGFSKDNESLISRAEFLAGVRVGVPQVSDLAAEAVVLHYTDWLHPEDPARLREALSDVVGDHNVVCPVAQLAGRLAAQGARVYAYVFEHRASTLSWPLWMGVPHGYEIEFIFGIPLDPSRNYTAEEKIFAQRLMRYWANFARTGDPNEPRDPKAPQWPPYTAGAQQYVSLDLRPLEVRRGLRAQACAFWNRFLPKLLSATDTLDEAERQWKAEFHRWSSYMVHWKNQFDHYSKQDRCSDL
Chain of Progesterone receptor (Homo sapiens) (P06401 whole entry, looked up): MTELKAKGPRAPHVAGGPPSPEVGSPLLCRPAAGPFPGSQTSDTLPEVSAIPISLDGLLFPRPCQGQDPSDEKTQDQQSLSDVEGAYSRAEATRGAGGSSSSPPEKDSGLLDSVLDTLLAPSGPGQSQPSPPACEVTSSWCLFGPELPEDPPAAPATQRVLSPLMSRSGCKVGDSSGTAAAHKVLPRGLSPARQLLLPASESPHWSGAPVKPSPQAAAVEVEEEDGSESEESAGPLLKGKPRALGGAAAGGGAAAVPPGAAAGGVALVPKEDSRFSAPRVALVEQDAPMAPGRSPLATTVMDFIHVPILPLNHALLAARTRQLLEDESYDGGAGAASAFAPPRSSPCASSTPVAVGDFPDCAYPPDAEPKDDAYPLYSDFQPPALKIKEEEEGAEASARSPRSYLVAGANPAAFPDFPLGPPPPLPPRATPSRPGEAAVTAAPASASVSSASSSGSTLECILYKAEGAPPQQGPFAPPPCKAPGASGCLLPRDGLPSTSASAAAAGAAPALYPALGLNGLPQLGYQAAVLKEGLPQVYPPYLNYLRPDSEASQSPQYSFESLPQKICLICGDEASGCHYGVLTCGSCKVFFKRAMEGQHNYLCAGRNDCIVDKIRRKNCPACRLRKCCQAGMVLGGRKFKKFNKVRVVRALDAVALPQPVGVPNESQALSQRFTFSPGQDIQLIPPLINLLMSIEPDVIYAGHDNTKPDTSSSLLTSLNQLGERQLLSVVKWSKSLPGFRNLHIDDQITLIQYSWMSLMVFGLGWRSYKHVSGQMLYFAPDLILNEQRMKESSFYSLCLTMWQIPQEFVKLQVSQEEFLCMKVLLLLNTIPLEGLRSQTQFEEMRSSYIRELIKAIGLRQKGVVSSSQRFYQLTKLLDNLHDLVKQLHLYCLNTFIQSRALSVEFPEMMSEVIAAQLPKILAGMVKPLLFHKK
Chain of Nuclear receptor subfamily 1 group I member 2 (Rattus norvegicus) (Q9R1A7 whole entry, looked up): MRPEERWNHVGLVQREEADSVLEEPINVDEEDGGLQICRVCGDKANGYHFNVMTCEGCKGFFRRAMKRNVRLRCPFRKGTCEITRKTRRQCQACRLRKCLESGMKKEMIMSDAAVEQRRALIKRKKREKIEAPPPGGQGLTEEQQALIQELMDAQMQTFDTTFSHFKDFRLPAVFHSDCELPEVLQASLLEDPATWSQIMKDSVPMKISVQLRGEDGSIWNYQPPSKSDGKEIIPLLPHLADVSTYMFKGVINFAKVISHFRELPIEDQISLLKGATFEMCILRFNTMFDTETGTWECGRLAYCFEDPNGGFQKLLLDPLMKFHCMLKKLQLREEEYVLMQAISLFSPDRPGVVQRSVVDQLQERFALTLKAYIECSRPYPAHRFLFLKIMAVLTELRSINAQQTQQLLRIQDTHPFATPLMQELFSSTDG

N#CC(C#N)=NNc1cccc(Cl)c1
active: Potency [1] 21.7 µM | Potency [5] 3.86 µM | Potency [7] 3.86 µM
inactive: Potency [2] | Potency [3] | Potency [4] | Potency [6] | Potency [8] | Potency [9] | Potency [10]

CN1CCc2cc3c(cc2C1O)OCO3 (stereo not given)
inactive: Potency [11] | Potency [12] | Potency [13] | Potency [2] | Potency [3] | Potency [4] | Potency [6] | Potency [8]

O=C1C[C@@H]2OCC=C3CN4CC[C@]56c7ccccc7N1[C@H]5[C@H]2[C@H]3C[C@H]46
inactive: Potency [14] | Potency [15] | Potency [13] | Potency [2] | outcome [16] | Potency [4] | Potency [6] | Potency [8]

CC1=C2C[C@H]3[C@@H](CC=C4C[C@@H](O)CC[C@@]43C)[C@@H]2CC[C@]12O[C@@H]1C[C@H](C)CN[C@H]1[C@H]2C
inactive: Potency [13] | Potency [2] | outcome [16] | Potency [3] | Potency [4] | Potency [6] | Potency [8] | Potency [9] | Potency [10]

CCCCCON=O
inactive: Potency [14] | Potency [11] | Potency [12] | Potency [13] | Potency [2] | outcome [16] | Potency [5] | Potency [6] | Potency [7] | Potency [8] | Potency [17] | Potency [9] | Potency [10]

C[C@H]1[C@H](c2ccc(Cl)cc2)SC(=O)N1C(=O)NC1CCCCC1
active: Potency [15] 13.7 µM | Potency [9] 6.86 µM
inactive: Potency [14] | Potency [2] | outcome [16] | Potency [3] | Potency [4] | Potency [6] | Potency [8] | Potency [17] | Potency [10]

COP(=O)(OC)Oc1ccc([N+](=O)[O-])cc1
inactive: Potency [11] | Potency [13] | Potency [2] | outcome [16] | Potency [4] | Potency [6] | Potency [7] | Potency [8] | Potency [9]

Nc1c(Cl)c(Cl)c(Cl)c(Cl)c1Cl
active: Potency [14] 1.22 µM
inactive: Potency [2] | outcome [16] | Potency [3] | Potency [4] | Potency [6] | Potency [7] | Potency [17] | Potency [10]

O=C1C2(Cl)C3(Cl)C4(Cl)C(Cl)(Cl)C5(Cl)C3(Cl)C1(Cl)C5(Cl)C24Cl (stereo not given)
inactive: Potency [13] | outcome [16] | Potency [10]
active: Potency [3] 28.9 µM | Potency [4] 30.4 µM and 37.3 µM | Potency [5] 42.6 µM | Potency [6] 30.1 µM and 65.7 µM | Potency [7] 37.9 µM and 46.5 µM | Potency [17] 60.1 µM | Potency [9] 10.7 µM and 10.4 µM

Nc1ccc(N=Nc2ccccc2)cc1
active: Potency [1] 30.6 µM | Potency [7] 29.8 µM | Potency [9] 27.3 µM
inactive: Potency [13] | Potency [2] | outcome [16] | Potency [3] | Potency [4] | Potency [6] | Potency [8] | Potency [10]

FC(F)C(F)(F)OCC(Cn1cncn1)c1ccc(Cl)cc1Cl (stereo not given)
inactive: Potency [14] | Potency [2] | outcome [16] | Potency [3] | Potency [4] | Potency [6] | Potency [8] | Potency [10]
active: Potency [15] 19.2 µM | Potency [7] 48.3 µM | Potency [9] 27.1 µM

c1ccc2nc(N3CCNCC3)ccc2c1
inactive: Potency [14] | Potency [13] | Potency [2] | outcome [16] | Potency [3] | Potency [4] | Potency [5] | Potency [7] | Potency [17] | Potency [9] | Potency [10]

Oc1cc(Cl)c(Cl)c(Cl)c1Cl
inactive: Potency [14] | Potency [11] | Potency [12] | Potency [2] | Potency [3] | Potency [4] | Potency [6] | Potency [8] | Potency [10]
active: Potency [15] 21.2 µM | Potency [5] 29.9 µM | Potency [9] 33.6 µM

NC1CCC(CC2CCC(N)CC2)CC1 (stereo not given)
active: Potency [12] 26.8 µM
inactive: Potency [14] | Potency [15] | Potency [13] | Potency [2] | outcome [16] | Potency [4] | Potency [5] | Potency [6] | Potency [7] | Potency [8] | Potency [17] | Potency [9] | Potency [10]

CCN1CCC2(CC1)COc1cc3c(cc12)N(C(=O)c1ccc(-c2ccc(-c4nnc(C)o4)cc2C)cc1)CC3
active: Potency [11] 25.2 µM | Potency [12] 8.93 µM | Potency [5] 15.9 µM | Potency [7] 25.2 µM | Potency [17] 50.2 µM | Potency [9] 3.99 µM | Potency [10] 29.3 µM
inactive: Potency [14] | Potency [3] | Potency [4]

O=S(=O)(NS(=O)(=O)C(F)(F)F)C(F)(F)F
active: Potency [5] 60.9 µM | Potency [7] 48.4 µM | Potency [9] 60.9 µM
inactive: Potency [11] | Potency [12] | Potency [13] | Potency [2] | outcome [16] | Potency [6] | Potency [10]

[O]=[Cr](=[O])([OH])[O][Cr](=[O])(=[O])[OH]
active: Potency [13] 27.8 µM and 24.5 µM | Potency [2] 24.8 µM and 24.5 µM | Potency [5] 8.71 µM and 6.1 µM | Potency [6] 9.78 µM and 13.7 µM | Potency [7] 7.77 µM and 15.3 µM | Potency [17] 5.5 µM and 4.85 µM | Potency [9] 8.71 µM and 9.67 µM
inactive: Potency [11] | Potency [12] | outcome [16] | max activation [18] -13.2% and 6.2% | Potency [19] | Potency [20] | Potency [10]

CC(Cc1ccc(OCC(=O)O)cc1)NCC(O)c1csc(C(F)(F)F)n1 (stereo not given)
inactive: Potency [14] | Potency [11] | Potency [12] | Potency [13] | Potency [2] | outcome [16] | Potency [3] | Potency [4] | Potency [5] | Potency [6] | Potency [7] | Potency [8] | Potency [17] | Potency [9] | Potency [10]
